# Out of some 390,000 compounds screened, about 17,000 (4.4%) were called active. About 8% were inconclusive and are not listed. Calls follow the shape of the dose curve; as a rule, active = well fitted inhibition curve with a large enough effect; inconclusive = small, poorly fitted or top-dose-only effect; inactive = no such curve, though single readings can be large or run the other way. The list comes from a sample in which actives are over-represented; it also holds similar structures and randomly drawn compounds. Entries that show only a call come without a potency.
# Target: Lysine-specific demethylase 4A (Homo sapiens) (UniProt O75164)
# Assay: qHTS Assay for Inhibitors of JMJD2A-Tudor Domain; also: nearly all actives have a fitted effect of over 50% in size
# Conditions: AlphaScreen JMJD2A-Tudor / H3K4me3 peptide binding; series mostly up to 114 µM
# Potency is read from the fitted curve at half-maximal effect.
# Chain of Lysine-specific demethylase 4A (Homo sapiens) (O75164 whole entry, looked up, the tested form may be a part): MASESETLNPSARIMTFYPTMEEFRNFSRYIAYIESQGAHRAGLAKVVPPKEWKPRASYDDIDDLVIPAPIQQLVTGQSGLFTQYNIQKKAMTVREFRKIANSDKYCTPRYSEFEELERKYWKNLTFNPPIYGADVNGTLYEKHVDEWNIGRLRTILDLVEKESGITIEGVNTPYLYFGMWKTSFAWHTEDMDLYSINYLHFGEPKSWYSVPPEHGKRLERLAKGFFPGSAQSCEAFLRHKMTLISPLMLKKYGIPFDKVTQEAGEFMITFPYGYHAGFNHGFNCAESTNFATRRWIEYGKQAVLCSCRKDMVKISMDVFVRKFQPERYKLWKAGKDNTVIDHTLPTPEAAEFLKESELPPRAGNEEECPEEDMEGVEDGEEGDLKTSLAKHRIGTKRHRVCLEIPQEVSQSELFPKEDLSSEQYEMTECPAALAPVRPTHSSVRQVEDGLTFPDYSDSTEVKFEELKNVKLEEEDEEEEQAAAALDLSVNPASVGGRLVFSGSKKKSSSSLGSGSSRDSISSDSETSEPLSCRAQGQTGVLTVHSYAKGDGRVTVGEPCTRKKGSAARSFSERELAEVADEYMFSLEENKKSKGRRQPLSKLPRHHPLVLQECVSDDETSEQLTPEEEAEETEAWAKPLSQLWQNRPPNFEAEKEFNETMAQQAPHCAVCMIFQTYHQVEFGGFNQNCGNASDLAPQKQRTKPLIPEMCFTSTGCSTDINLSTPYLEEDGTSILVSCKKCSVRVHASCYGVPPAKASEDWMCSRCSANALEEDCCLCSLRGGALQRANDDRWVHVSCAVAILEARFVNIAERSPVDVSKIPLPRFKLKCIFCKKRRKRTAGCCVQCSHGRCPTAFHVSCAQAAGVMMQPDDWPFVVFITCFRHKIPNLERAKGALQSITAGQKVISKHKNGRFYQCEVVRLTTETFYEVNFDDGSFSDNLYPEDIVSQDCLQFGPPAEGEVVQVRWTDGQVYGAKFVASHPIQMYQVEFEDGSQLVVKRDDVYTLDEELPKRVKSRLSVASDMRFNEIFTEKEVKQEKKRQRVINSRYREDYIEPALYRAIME
row,SMILES,Potency
1,Cc1ccc(C(=O)Nc2ccc3[nH]c(=O)c(=O)[nH]c3c2)cc1,inactive
2,COc1ccc(N=C2C=CC(=O)O2)cc1,79.4 µM (active)
3,Cc1cc(NC(=O)CSc2nnc(-c3ccco3)n2N)no1,inactive
4,Cc1cc(C=O)c(C)n1-c1ccc(NC2CCCCC2)c([N+](=O)[O-])c1,17.8 µM (active)
5,COc1ccccc1C(=O)NC(=O)COC(=O)c1ccco1,inactive
6,CCOC(=O)c1ccc(NC(=O)Cn2c(=O)n(-c3ccc(C)cc3)c(=O)c3c2cnn3C)cc1,inactive
7,COc1ccc(-c2nc3c4ccccc4n(CC(=O)Nc4ccc(C(C)=O)cc4)c(=O)n3n2)cc1,8.91 µM (active)
8,COc1ccc(-c2cccc(NS(=O)(=O)c3cc(C)c(OC)c(C)c3C)c2)nn1,inactive
9,COc1cc(NS(=O)(=O)c2cccs2)cc(OC)c1,inactive
10,CCOC(=O)c1c(NC(=O)CSc2nnc(Cc3csc(N)n3)n2C)sc(C)c1C,39.8 µM (active)
11,Cn1ccc(=Nc2ccc(NC(=O)c3ccc(N=c4ccn(C)c5ccc([N+](=O)[O-])cc45)cc3)cc2)cc1,56.2 µM (active)
12,O=C(COc1ccc(/C=N/NS(=O)(=O)c2ccccc2)cc1)NCCc1ccccc1,inactive
13,O=C(CNc1ccc(F)cc1F)NC(=O)NCc1ccco1,inactive
14,COc1ccc(CNC(=O)c2cc3cccc(OC)c3oc2=O)cc1,inactive
15,COc1cc(/C=C2/SC(=S)N(Cc3ccccc3)C2=O)cc(OC)c1O,3.55 µM (active)
16,O=C(CCC1CCCN(C(=O)c2ccc(F)c(F)c2)C1)N1CCN(c2ccccn2)CC1 (centres undefined),inactive
17,CCOC(=O)C1CCN(C(=O)Nc2ccc(Cl)cc2)CC1,inactive
18,Cc1cc(C(=O)COC(=O)C2CC2)c(C)n1-c1ccc(F)cc1,inactive
19,COc1ccccc1-n1c(=S)[nH]c2c(sc(=S)n2-c2ccc(C)cc2C)c1=O,50.1 µM (active)
20,CCn1c(SCC(=O)NNC(=O)c2ccc(OC)cc2)nnc1C(C)C,inactive
21,CCOc1ccc(N(CC)C(=O)C2CCN(S(=O)(=O)c3cccc4nonc34)CC2)cc1,inactive
22,Cc1ccc(C)c(N2CCN(CCCNC(=O)Nc3ccc(Cl)cc3)CC2)c1,inactive
23,O=C(NCc1ccc(F)cc1)c1ccc2nc(N3CCCCC3)sc2c1,inactive
24,O=C(NCC12CC3CC(CC(C3)C1)C2)c1cc2nc(-c3ccccc3)cc(C(F)(F)F)n2n1,inactive
25,COc1ccc(NC(=O)CN(C)C(=O)c2ccc(NC3CC3)c([N+](=O)[O-])c2)cc1,inactive
26,CC(C)(C)OC(=O)N1CCC(NC(=O)c2[nH]cnc2C(=O)N[C@@H](Cc2ccccc2)C(=O)OCc2ccccc2)CC1,inactive
27,CCOC(=O)N1CCN(C(c2cccnc2)c2ccc3cccnc3c2O)CC1 (centres undefined),17.8 µM (active)
28,O=S(=O)(c1ccc(Br)cc1)c1nnn2c1nc(N1CCOCC1)c1sccc12,inactive
29,Cc1ccc(-n2c(SCC(=O)Nc3cccc(F)c3)nc3c(oc4ccccc43)c2=O)cc1C,inactive

# — PubChem BioAssay AID504339 (National Center for Advancing Translational Sciences (NCATS), 2011)
